Test results: PubChem BioAssay AID449762 (Southern Research Specialized Biocontainment Screening …, 2010)
The campaign covered roughly 330,000 compounds. About 1,900 (0.58%) were called active. Roughly 4% stayed inconclusive and do not appear here. These entries were drawn from the full list. Entries with a potency or affinity are not part of this list. A number with no mark means an inactive call. No stated cut-off is given here; in the data, inconclusive means inhibition above about 70% without an active follow-up result; inactive means below that.

experiment: M. tuberculosis growth inhibition, HTS (AID 449762);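 further: bacterial growth assessed after seven days of incubation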; conditions: M. tuberculosis H37Rv growth inhibition, 7H9 media; at 25 µM; stronger effect = higher value

Compared with `COCCN(C(=S)Nc1cccc(C)c1C)C(C)c1ccco1` (stereo not drawn), `COc1ccccc1NC(=O)c1ccc(S(=O)(=O)N(C)C)cc1` is lower in inhibition: 4.25% for the first, -13.6% for the second.

Going from `CCCNC(=O)C(Cc1ccccc1)NC(=O)c1ccc(C(C)(C)C)cc1` (stereo not drawn) to `CNC(=O)c1ccc(NC(=O)Nc2ccccc2)cc1`, the inhibition rises from -2.64% to -1.42%.

First: CC(=O)C1=C(O)C(=O)N(c2cccc(Br)c2)C1c1ccc(Br)cc1 (stereo not drawn)
Second: O=C(NCc1cccc(Br)c1)C1CC(c2ccccc2C(F)(F)F)=NO1 (stereo not drawn)
The inhibition of the first is lower: 1.06% for the first, 1.36% for the second.

Compared with `COc1ccc(-c2noc(CSc3nc(-c4ccccc4)cc(=O)[nH]3)n2)cc1`, `O=c1cc(-c2ccccc2)nc(Cc2c(Cl)cccc2Cl)[nH]1` is higher in inhibition: -1.49% for the first, 8.31% for the second.

Compared with `CC1CCC2(CC1)N=C(N)Nc1nc3ccccc3n12` (stereo not drawn), `NC1=NC2(CCCC2)n2c(nc3ccccc32)N1` is lower in inhibition: 11.2% for the first, 1.5% for the second.

Compared with `O=C(O)c1cc(-c2ccccc2)nc2ccccc12`, `CNc1nc(NCc2ccccc2)c2ccccc2n1` is higher in inhibition: -1.59% for the first, 16.5% for the second.

Compared with `c1ccc(-c2cc3c(ccc4nonc43)nn2)cc1`, `OCCNc1nc(NCc2ccccc2)c2ccccc2n1` is higher in inhibition: -0.15% for the first, 5.73% for the second.

Going from `COc1cc(C(=O)NCC(c2cccs2)N2CCOCC2)cc(OC)c1OC` (stereo not drawn) to `COc1ccc(C(=O)OCC(=O)c2cc(OC)ccc2OC)c(OC)c1`, the inhibition falls from 7.52% to -2.93%.

First: CCC(=O)Oc1ccc2c(c1)O/C(=C\c1ccco1)C2=O
Second: COc1ccc2c(c1)O/C(=C\c1ccco1)C2=O
The inhibition of the first is higher: 6.29% for the first, -4.09% for the second.

Compared with `Cc1ccccc1OCC(O)Cn1c(N2CCCCC2)nc2c1c(=O)[nH]c(=O)n2C` (stereo not drawn), `O=C(COc1ccccc1)NCC(=O)N1CCCCCC1` is lower in inhibition: 6.49% for the first, -3.96% for the second.

Going from `Cc1cc(C)nc(-n2ncc3c2CC(c2ccccc2C)CC3=O)n1` (stereo not drawn) to `CCn1cc([N+](=O)[O-])c(C(=O)N2N=C(c3ccc(O)c(OC)c3)CC2c2ccccc2O)n1` (stereo not drawn), the inhibition falls from 3.74% to -14.8%.

Compared with `Cc1ccc(-c2cc(-c3ccc(C)cc3O)[nH]n2)cc1`, `Cc1ccc(O)c(-c2cc(-c3ccccc3F)[nH]n2)c1` is higher in inhibition: 17.4% for the first, 33.9% for the second.

Compared with `O=C1CN(C(=O)COC(=O)CCC(=O)c2ccc(F)cc2)c2ccccc2N1`, `COc1ccccc1OCCNC(=O)c1ccc(S(=O)(=O)N(C)C)cc1` is higher in inhibition: -6.63% for the first, -2.93% for the second.

First: CCOCCn1c(CN2CCN(C(=O)c3ccco3)CC2)nc2c1c(=O)n(C)c(=O)n2C
Second: CC1CCN(C(=O)c2ncn(Cc3ccccc3)c2C(=O)N2CCC(C)CC2)CC1
The inhibition of the first is higher: 5.24% for the first, 5.23% for the second.

Compared with `COc1cc(C(=O)OC2CC3CCC2(C)C3(C)C)ccc1OC(C)=O` (stereo not drawn), `COc1cccc(C(=O)OCC(=O)c2ccc(Br)s2)c1` is higher in inhibition: -10.7% for the first, -2.52% for the second.

Compared with `COCc1cc(=O)[nH]c(Cc2c(Cl)cccc2Cl)n1`, `O=c1[nH]c2ccccc2nc1/C=C(\O)C1CC1` is lower in inhibition: 3.62% for the first, -0.58% for the second.

First: O=C(NCc1ccccn1)C(=O)Nc1cc2c3c(c1)CC(=O)N3CCC2
Second: Cc1occc1-c1nnc(SCC(=O)Nc2ccccn2)o1
The inhibition of the first is lower: 5.14% for the first, 36.7% for the second.

Compared with `CSc1nc2nc(-c3ccc(F)cc3)c(CCN3CCN(C)CC3)cn2n1`, `CCn1cc(Cl)c(C(=O)N2N=C(c3ccc4ccccc4c3)CC2c2ccccc2O)n1` (stereo not drawn) is higher in inhibition: -4.6% for the first, 0.64% for the second.

First: CC1(/[N+]([O-])=C/c2ccc(Cl)cc2Cl)CCCCC1=O (stereo not drawn)
Second: CN(CCOc1ccc(Cl)cc1)C(=O)CN1C(=O)NC2(CCCCC2)C1=O
The inhibition of the first is higher: 3.79% for the first, -0.72% for the second.

Going from `O=C(Cn1c(CO)nc2ccccc21)NC1CCCCCC1` to `COCCN(C(=O)c1csnn1)C(C(=O)NC1CCCC1)c1ccccc1F` (stereo not drawn), the inhibition falls from -4.47% to -6.7%.

Going from `COC(=O)c1cnn(-c2nc(OC)cc(OC)n2)c1C` to `COc1cc(OC)nc(-n2ncc(OC)c(Br)c2=O)n1`, the inhibition falls from 5.96% to -1.81%.

Compared with `CSc1ccc(CN2C(=O)NC3(CCCCCCC3)C2=O)cc1`, `c1ccc(Nc2nc(N3CCCCC3)nc(N3CCCCC3)n2)cc1` is higher in inhibition: 3.48% for the first, 4.61% for the second.

Compared with `COc1cc2c(cc1O)CCN(C(=O)CSc1nncn1C)[C@@H]2C`, `COC(=O)c1cc(C#N)c(N2CCN(C)CC2)nc1C` is higher in inhibition: -6.62% for the first, -0.25% for the second.

First: COC(=O)CCCCC1SCC(NC(=O)c2ccccc2)C1OC(C)=O (stereo not drawn)
Second: COC(=O)CCCCC1SCC(NC(=O)c2ccccc2)C1Cl (stereo not drawn)
The inhibition of the first is higher: 4.8% for the first, -3.83% for the second.

Compared with `CC(C)CC(=O)NC(=S)Nc1ccccc1F`, `CCOC(=O)c1c(CC(C)C)csc1NC(C)=O` is higher in inhibition: -4.61% for the first, -1.62% for the second.

Compared with `O=C(Nc1ccnc(-c2ccncc2)n1)c1ccc(Cl)cc1`, `Cc1cccc(NC(=O)c2ccc(S(=O)(=O)N3CCCCC3C)cc2)n1` (stereo not drawn) is lower in inhibition: 11.3% for the first, 8.6% for the second.

Compared with `COc1ccc(NC(=O)C2CCN(Cc3cnn(-c4ccccc4)c3-n3cccc3)CC2)cc1OC`, `COc1ccc(OC)c(NC(=O)C2CCN(Cc3cnn(-c4ccccc4)c3-n3cccc3)CC2)c1` is higher in inhibition: -3.38% for the first, 61.3% for the second.

Going from `c1ccc(Nc2nc(N3CCCC3)nc(N3CCCC3)n2)cc1` to `O=C(C1CCN(S(=O)(=O)c2cccc3cccnc23)CC1)N1CCN(C2CCCC2)CC1`, the inhibition falls from 17.2% to -2.61%.

Compared with `O=C(CSc1nc2ccccc2o1)N1CCOCC1`, `Cc1occc1-c1nnc(SCC(=O)NCCc2ccccc2)n1Cc1ccccc1` is higher in inhibition: -2.89% for the first, 1.99% for the second.

Going from `Cc1c(NC(=O)C(c2ccccc2)c2ccccc2)cccc1C(=O)O` to `O=C(NC1CCCC1)C(c1ccc(F)cc1)N(Cc1ccc(F)cc1)C(=O)CCl` (stereo not drawn), the inhibition rises from 0.47% to 0.54%.

First: CCOC(=O)c1c(CC(C)C)csc1NC(=O)C(C)C
Second: CC(NCc1ccc(N(C)C)cc1)C1CC2CCC1C2 (stereo not drawn)
The inhibition of the first is higher: 1.18% for the first, 0.02% for the second.

In the case of `c1cc(CNC2C3CC4CC(C3)CC2C4)ccn1` (stereo not drawn), the inhibition is reported as 10.3%.
